Bioassay records: PubChem BioAssay, The Scripps Research Institute Molecular Screening Center
The list is not random: actives were taken first. Their share in the collection is about 3.2%.
HGIII-sPLA2 inh: Inhibits HGIII-sPLA2 liposome hydrolysis, primary screen | inhibition, % at 12.2 µM | QFRET BODIPY PC-A2 liposome hydrolysis, fluorescence | AID 743126 | Q9NZ20 | actives 0.56% (n = 370,000);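 active means inhibition above mean plus 3 SD of compounds lying within the high and low control bounds, cut at about 19% in these data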;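 further: 0% = median of test compound wells and 100% = no enzyme DMSO wells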
Target sequence (Q9NZ20 whole entry, looked up): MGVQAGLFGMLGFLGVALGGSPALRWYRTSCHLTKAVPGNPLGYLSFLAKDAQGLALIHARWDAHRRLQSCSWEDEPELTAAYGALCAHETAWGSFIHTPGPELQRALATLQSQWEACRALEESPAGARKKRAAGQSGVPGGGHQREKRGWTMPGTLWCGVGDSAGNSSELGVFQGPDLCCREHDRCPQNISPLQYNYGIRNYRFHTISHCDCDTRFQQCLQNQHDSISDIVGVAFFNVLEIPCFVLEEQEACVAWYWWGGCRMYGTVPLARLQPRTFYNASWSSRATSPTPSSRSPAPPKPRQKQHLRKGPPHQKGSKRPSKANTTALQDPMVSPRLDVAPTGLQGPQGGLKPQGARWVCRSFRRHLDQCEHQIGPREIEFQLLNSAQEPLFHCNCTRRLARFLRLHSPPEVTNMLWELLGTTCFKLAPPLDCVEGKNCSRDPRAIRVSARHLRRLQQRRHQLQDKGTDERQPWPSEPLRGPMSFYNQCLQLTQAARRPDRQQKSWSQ
MsrA act: bovine methionine sulfoxide reductase A activation; AID 602163; purified bovine MsrA, absorbance read-out; activation, % at 10.6 µM; actives 0.3% (n = 360,000); in the data active means activation above about 7.5%;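 further: 0% = vehicle and 100% = reference activator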
PG9 binder: binds the HIV-1 gp120 antibody PG9 | TR-FRET gp120-PG9 antibody binding | inhibition, % at 6.7 µM | actives 0.43% (n = 360,000) | AID 624416; in the data active means inhibition above about 8.5%
MsrA inhibitor: inhibits bovine methionine sulfoxide reductase A. purified bovine MsrA, absorbance read-out. inhibition, % at 15.5 µM. actives 0.75% (n = 360,000). AID 651718; in the data active means inhibition above about 4.5%;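 further: 0% = vehicle wells with enzyme and 100% = reference inhibitor wells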
rCAG binder: molecules binding r(CAG) RNA repeats; actives 1.3% (n = 370,000); r(CAG) RNA repeat, TO-PRO-1 dye displacement fluorescence; AID 651821; inhibition, % at 3 µM;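 active means inhibition above the plate cutoff, the mean of all test compounds on that plate plus 3 SD, cut at about 35% in these data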;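 further: 0% = DMSO alone and 100% = 100 µM mitoxantrone as full dye displacement; higher means more dye released from RNA so lower well fluorescence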
rCAG binder conf: r(CAG) RNA repeat binding, confirmation; shares compounds with rCAG binder; TO-PRO-1 dye displacement fluorescence; inhibition, % at 3 µM; actives 70% (n = 4,300); AID 652065;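 active means inhibition above a per-plate cutoff, the mean inhibition of sample wells plus 3 SD, cut at about 35% in these data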;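 further: loss of TO-PRO-1 fluorescence as compound displaces dye from 1x1 AA loop RNA; 0% = DMSO only wells and 100% = 100 µM mitoxantrone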
dCAG dye counter: counter-screen for rCAG RNA binders: DNA CAG dye complex inhibitors; shares compounds with rCAG binder; d(CAG) DNA oligo TO-PRO-1 dye displacement, fluorescence; inhibition, % at 3 µM; actives 94% (n = 4,300);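 active means inhibition above its plate's cutoff, the mean test-well inhibition plus 3 SD, cut at about 4.8% in these data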;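 further: 0% = DNA dye mix with DMSO and 100% = 100 µM mitoxantrone; hits displace the dye from DNA and so lower well fluorescence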
Starred values were filed as active, the others as inactive; nt = no result shown.

SMILES	HGIII-sPLA2 inh	MsrA act	PG9 binder	MsrA inhibitor	rCAG binder	rCAG binder conf	dCAG dye counter
CCOc1ccc(/C=N/n2c(-c3n[nH]c4c3CCC4)n[nH]c2=S)cc1	12	nt	nt	nt	8	nt	nt
O=C(Nc1ccc(F)c(C(F)(F)F)c1)Nc1nnc(-c2ccncc2)s1	9	nt	nt	nt	nt	nt	nt
O=C(NC1CCCCN(Cc2cccc(Cl)c2)C1=O)c1ccc(F)c(F)c1 (stereo not given)	7	nt	nt	nt	1	nt	nt
O=C(Nc1ccccc1O)c1c(O)c2c([nH]c1=O)CCCC2	-2	-2	-2	1	44*	40*	27*
COc1ccc(S(=O)(=O)/N=C2/NC(=O)/C(=C/c3ccco3)S2)cc1	-17	-4	-2	1	85*	42*	11*
Cc1ccsc1S(=O)(=O)n1c(CN2CCOCC2)nc2ccccc21	0	nt	nt	nt	3	nt	nt
C=CCn1c(SCc2c(C)noc2C)nc2sc3c(c2c1=O)CCCCC3	2	-1	2	0	40*	7	4.7*
C[C@@H]1C(=O)N2N=Cc3cc4ccccc4cc3[C@H]2N2N=Cc3cc4ccccc4cc3[C@@H]12	4	nt	nt	nt	8	nt	nt
CN1[C@@H](Cc2ccccc2)COc2cc(N3CCCC3)ccc2S1(=O)=O	-3	nt	nt	nt	3	nt	nt
CC(COc1cc(F)cc(F)c1)CN1CCC(C(O)(c2ccccc2)c2ccccc2)CC1 (stereo not given)	-13	nt	nt	nt	2	nt	nt
COc1ccc(N(Cc2ccccc2)S(=O)(=O)c2cc(C(=O)O)ccc2Cl)cc1	-32	-2	0	-1	53*	42*	8.9*
Cc1cccc(-c2n[nH]c(=S)n2/N=C/C=C/c2ccco2)c1	31*	-3	2	2	43*	26	13*
O=C(O)C1=C2C(=O)Nc3cccc(c32)C2(C1)C(=O)Nc1ccccc12 (stereo not given)	-8	-2	-3	1	39*	59*	22*
COc1ccc(C(=O)Oc2cc(/C=N/NC(N)=S)ccc2OC)cc1	5	0	-1	2	4	nt	nt
CC(=O)c1sc(N/N=C\c2c(O)ccc3ccccc23)nc1C	0	-7	-4	0	52*	60*	29*
O=C(CSCc1ccc(Cl)cc1)Nc1ccc(Br)cc1C(=O)O	-14	-4	-2	1	44*	36*	8.7*
CCOc1ccc2nc(NC(=O)Nc3ccccc3)sc2c1	-8	-3	0	0	50*	15	20*
O=C(Nc1cc(Cl)ccc1C(=O)O)c1ccc(CN2C(=O)c3ccccc3C2=O)cc1	-15	0	-1	0	59*	85*	72*
CCCOc1ccc(/C=N/Nc2ccc(C(=O)O)cc2)c(OCCC)c1	-34	-3	-2	2	55*	60*	22*
S=C(NCc1cccc(Cl)c1)OC1CCC12CCC(c1ccccc1)CC2 (stereo not given)	-11	nt	nt	nt	4	nt	nt
Nc1c(C(=O)NCC2CCCO2)sc2nc3c(c(-c4ccco4)c12)CC/C3=C\c1ccco1 (stereo not given)	-5	-2	-3	1	60*	83*	53*
Cc1ccc2c(c1)C(CS(=O)(=O)NCC(C)C)NC2 (stereo not given)	8	nt	nt	nt	6	nt	nt
CN1C(=O)/C(=C\c2ccc(OC(=O)c3ccco3)cc2)SC1=S	5	-3	2	0	0	nt	nt
COc1ccc(C2=CC3=C(Br)C(=O)C(C)(OC(=O)c4ccco4)C(=O)C3=CO2)cc1 (stereo not given)	nt	-3	nt	nt	nt	nt	nt
CC1(c2nc3ccccc3[nH]2)CCC(=O)N1C1CC1 (stereo not given)	-5	-2	-2	-2	4	nt	nt
Cc1ccc(S(=O)(=O)N2c3ccc(F)cc3C[C@H]2CSc2ccccc2)cc1	-1	nt	nt	nt	nt	nt	nt
